Measurements from the supplement of paper PMC7366291.
Where a name gives a salt, the structure may show the parent alone. ± gives the standard deviation or the standard deviation of the averaged measurements.

The molecules below were run on Danio rerio Tg(wt1b:EGFP) embryo, pronephros (assay: glomerular separation, fold change vs DMSO control; higher = glomeruli further apart (abnormal)). Conditions: 25 µM; exposure: 24-48 hpf.
In short: (§1)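 Dechorionated Tg(wt1b:EGFP) zebrafish embryos were kept from 24 to 48 hpf at 28.5°C in HEPES-buffered E3 containing 0.003% PTU, 0.5% DMSO and 25 μM compound. The pronephroi were then imaged from the dorsal side in agarose-filled 96-well plates at 470 nm with 10 z-slices, and 16 reference points were placed by hand on maximum projections in Fiji so that a macro could calculate distances and angles. Values lying more than 2 SD from the mean of a feature were discarded. Every feature is given as a fold change against the mean of DMSO-treated embryos from the same day.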

Compound | glomerular separation
Nc1nnc(-c2cccc(Cl)c2Cl)c(N)n1 [Lamotrigine] | 0.99 ± 0.4
Nc1ccc(S(=O)(=O)Nc2cnc3ccccc3n2)cc1 [Sulfaquinoxaline sodium salt] | 0.886 ± 0.3
CC(=O)NS(=O)(=O)c1ccc(N)cc1 [Sulfacetamide sodic hydrate] | 0.937 ± 0.25
c1ccc([C@H]2CN3CCSC3=N2)cc1 [Levamisole hydrochloride] | 0.699 ± 0.16
CC[N+](CC)(CC)CCOc1cccc(OCC[N+](CC)(CC)CC)c1OCC[N+](CC)(CC)CC [Gallamine triethiodide] | 1.13 ± 0.48
Cc1ccc(NC(=O)c2ccc(CN3CCN(C)CC3)cc2)cc1Nc1nccc(-c2cccnc2)n1 [Imatinib] | 1.09 ± 0.42

The molecules below were run on Danio rerio Tg(wt1b:EGFP) embryo, pronephros (assay: glomerular width (mean of left and right), fold change vs DMSO control; higher = wider glomerulus). Conditions: 25 µM; exposure: 24-48 hpf.
In short: as §1

Compound | glomerular width
CC(=O)[C@@]1(O)CC[C@H]2[C@@H]3C[C@H](C)C4=CC(=O)C=C[C@]4(C)[C@@]3(F)[C@@H](O)C[C@@]21C [Fluorometholone] | 1.174 ± 0.0086
C[C@H](N)[C@H](O)c1cccc(O)c1 [Metaraminol bitartrate] | 0.961 ± 0.083
CC(NCCc1ccc(O)cc1)C(O)c1ccc(O)cc1 (stereo unspecified) [Ritodrine hydrochloride] | 0.952 ± 0.012
C=CCOc1ccccc1OCC(O)CNC(C)C (stereo unspecified) [Oxprenolol hydrochloride] | 1.002 ± 0.0059
O=C1c2ccccc2C(=O)C1c1ccccc1 [Phenindione] | 1.07 ± 0.052
CCc1nn(CCCN2CCN(c3cccc(Cl)c3)CC2)c(=O)n1CCOc1ccccc1 [Nefazodone hydrochloride] | 1.05 ± 0.061
CCN(CC)C(=S)SSC(=S)N(CC)CC [Disulfiram] | 0.458 ± 0.05
CC[C@@]1(O)C(=O)OCc2c1cc1n(c2=O)Cc2cc3c(CN(C)C)c(O)ccc3nc2-1 [Topotecan] | 0.793 ± 0.022
C#C[C@]1(O)CC[C@H]2[C@@H]3CCc4cc(O)ccc4[C@H]3CC[C@@]21C [Ethinylestradiol] | 0.823 ± 0.015
CCN1CCN(c2cc3c(cc2F)c(=O)c(C(=O)O)cn3C2CC2)CC1 [Enrofloxacin] | 1.07 ± 0.12
CCCCNc1c(C(=O)OCC)c(C)nc2c1cnn2CC [Tracazolate hydrochloride] | 0.929 ± 0.072
CC(=O)N[C@@H](CC(C)C)C(=O)O [N-Acetyl-L-leucine] | 1.075 ± 0.0078
Cc1nc2ccccn2c(=O)c1CCN1CCC(C(=O)c2ccc(F)cc2)CC1 [Pirenperone] | 1.05 ± 0.037
CC(=C(CCO)SSCC1CCCO1)N(C=O)Cc1cnc(C)nc1N (stereo in doubt) [Fursultiamine Hydrochloride] | 0.996 ± 0.027
CCn1cc(C(=O)O)c(=O)c2cc(F)c(N3CCNC(C)C3)c(F)c21 (stereo unspecified) [Lomefloxacin hydrochloride] | 0.974 ± 0.12
NC(=O)c1ncn([C@@H]2O[C@H](CO)[C@@H](O)[C@H]2O)n1 [Ribavirin] | 0.965 ± 0.025
CN1[C@@H]2CC[C@H]1C[C@@H](OC(=O)c1c[nH]c3ccccc13)C2 [Tropisetron hydrochloride] | 1.02 ± 0.051
CCC1=C(C)CN(C(=O)NCCc2ccc(S(=O)(=O)NC(=O)N[C@H]3CC[C@H](C)CC3)cc2)C1=O [Glimepiride] | 1.02 ± 0.06
COc1ccccc1N1CCN(CC(O)COc2cccc3ccccc23)CC1 (stereo unspecified) [Naftopidil dihydrochloride] | 0.983 ± 0.024
COc1c(N2CCNC(C)C2)c(F)cc2c(=O)c(C(=O)O)cn(C3CC3)c12 (stereo unspecified) [Gatifloxacin] | 1.02 ± 0.054

Compound | glomerular width
C=C1C[C@H]2[C@@H]3C=C(C)C4=CC(=O)CC[C@]4(C)[C@H]3CC[C@]2(C)[C@@]1(OC(C)=O)C(C)=O [Melengestrol acetate] | 1.07 ± 0.039
COC(=O)C1=C(C)NC(C)=C(C(=O)OCCN(C)Cc2ccccc2)C1c1cccc([N+](=O)[O-])c1 (stereo unspecified) [Nicardipine hydrochloride] | 1 ± 0.027
O=S(=O)(O)c1cc(O)ccc1O [Ethamsylate] | 0.89 ± 0.079
COc1cc(N)c(Cl)cc1C(=O)NC1CCN(Cc2ccccc2)CC1 [Clebopride maleate] | 0.9245 ± 0.0057
CCCCC1C(=O)N(c2ccccc2)N(c2ccccc2)C1=O [Phenylbutazone] | 0.552 ± 0.0084
CC(=O)Oc1ccc(C(c2ccc(OC(C)=O)cc2)c2ccccn2)cc1 [Bisacodyl] | 0.957 ± 0.038
Cc1onc(-c2c(F)cccc2Cl)c1C(=O)N[C@@H]1C(=O)N2[C@@H]1SC(C)(C)[C@@H]2C(=O)O [Flucloxacillin sodium] | 0.989 ± 0.024
CCCCCCCCNC(C)C(O)c1ccc(SC(C)C)cc1 (stereo unspecified) [Suloctidil] | 0.877 ± 0.029
COc1ccc(-c2ccc3cc(C(=O)O)ccc3c2)cc1C12CC3CC(CC(C3)C1)C2 [Adapalene] | 0.993 ± 0.012
Cn1c(=O)c2c(ncn2CC2OCCO2)n(C)c1=O [Doxofylline] | 0.971 ± 0.021
COc1ccccc1OCC(O)COC(N)=O (stereo unspecified) [Methocarbamol] | 1.05 ± 0.03
CN(CCCCCCCCCCN(C)C(=O)Oc1cccc([N+](C)(C)C)c1)C(=O)Oc1cccc([N+](C)(C)C)c1 [Demecarium bromide] | 0.923 ± 0.032
COc1ccccc1N1CCN(CCCNc2cc(=O)n(C)c(=O)n2C)CC1 [Urapidil hydrochloride] | 0.969 ± 0.025
CCC(=O)[C@@]1(C)[C@H](C)C[C@H]2[C@@H]3CCC4=CC(=O)C=C[C@]4(C)[C@H]3[C@@H](O)C[C@@]21C [Rimexolone] | 1.02 ± 0.017
Nc1nnc(-c2cccc(Cl)c2Cl)c(N)n1 [Lamotrigine] | 0.999 ± 0.016
Nc1ccc(S(=O)(=O)Nc2cnc3ccccc3n2)cc1 [Sulfaquinoxaline sodium salt] | 0.97 ± 0.033
CC(=O)NS(=O)(=O)c1ccc(N)cc1 [Sulfacetamide sodic hydrate] | 1.05 ± 0.057
c1ccc([C@H]2CN3CCSC3=N2)cc1 [Levamisole hydrochloride] | 1.08 ± 0.018
CC[N+](CC)(CC)CCOc1cccc(OCC[N+](CC)(CC)CC)c1OCC[N+](CC)(CC)CC [Gallamine triethiodide] | 1.03 ± 0.04
Cc1ccc(NC(=O)c2ccc(CN3CCN(C)CC3)cc2)cc1Nc1nccc(-c2cccnc2)n1 [Imatinib] | 0.9892 ± 0.0063
